# Reference: paper PMC5700166
# What was measured:
# [1] = biological target: T1, GST-Nv-NF-kB (Ser allele) (Nematostella vectensis, UniProt A7UNT2 2-411); assay: protein-binding microarray (PBM); PBM: ~300 nM protein, 6 mM HEPES pH 7.8, 80 mM KCl, 0.5 mM EDTA, 0.5 mM EGTA, 6% glycerol, 35 ng/ul poly-dIdC, 1% milk, 1 h, room temperature; Ap Aiptasia and Nv Nematostella (sea anemones) / Co Capsaspora / Aq Amphimedon (sponge) / Dm Drosophila / Hu human; RHD is the Rel homology domain; high values mean tight binding; details: dsDNA, one strand shown
# T1 sequence: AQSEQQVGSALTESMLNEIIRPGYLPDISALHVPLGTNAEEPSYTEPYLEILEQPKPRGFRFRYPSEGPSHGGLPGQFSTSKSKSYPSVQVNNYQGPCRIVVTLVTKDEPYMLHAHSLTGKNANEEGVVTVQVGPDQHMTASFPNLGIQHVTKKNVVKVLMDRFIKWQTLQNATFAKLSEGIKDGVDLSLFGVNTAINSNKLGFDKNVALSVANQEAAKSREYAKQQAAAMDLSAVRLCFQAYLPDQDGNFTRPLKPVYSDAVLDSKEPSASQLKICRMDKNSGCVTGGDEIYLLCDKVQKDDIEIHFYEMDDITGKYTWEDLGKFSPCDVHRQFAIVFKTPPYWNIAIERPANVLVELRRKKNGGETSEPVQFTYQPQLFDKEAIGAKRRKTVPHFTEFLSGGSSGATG
# [2] = biological target: GST-Hu-p50 (Homo sapiens, UniProt P19838 7-356); assay: as above; details: dsDNA, one strand shown
# Chain of GST-Hu-p50 (P19838 7-356): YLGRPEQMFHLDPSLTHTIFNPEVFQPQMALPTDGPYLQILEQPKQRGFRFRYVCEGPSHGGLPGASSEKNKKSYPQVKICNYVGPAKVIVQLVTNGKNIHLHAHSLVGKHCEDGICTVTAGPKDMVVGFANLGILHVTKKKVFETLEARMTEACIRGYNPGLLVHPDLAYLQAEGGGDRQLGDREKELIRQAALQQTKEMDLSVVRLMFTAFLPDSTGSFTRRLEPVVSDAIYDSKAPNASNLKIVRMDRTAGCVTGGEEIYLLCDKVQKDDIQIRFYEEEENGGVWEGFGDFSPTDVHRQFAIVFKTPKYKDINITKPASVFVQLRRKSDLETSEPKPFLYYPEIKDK
Sequence,binding signal [1],binding signal [2]
CCGATTAACATCAGGGACCTCCCTGATGTTAATCGGGTCTTGATTCGCTTGACGCTGCTG,1.67 z-score,3.27 z-score
CCGATTAACATCAAGGAATTACCTGATGTTAATCGGGTCTTGATTCGCTTGACGCTGCTG,4.05 z-score,2.25 z-score
CCGATTAACATCAAAAACACCCCTGATGTTAATCGGGTCTTGATTCGCTTGACGCTGCTG,3.89 z-score,4.99 z-score
CCGATTAACATCAGAATCTCCCATGATGTTAATCGGGTCTTGATTCGCTTGACGCTGCTG,1.67 z-score,2.18 z-score
CCGATTAACATCAGGAATACCCATGATGTTAATCGGGTCTTGATTCGCTTGACGCTGCTG,3.36 z-score,3.18 z-score
CCGATTAACATCAATGGGAAAATTGATGTTAATCGGGTCTTGATTCGCTTGACGCTGCTG,5.32 z-score,3.49 z-score
CCGATTAACATCAAGGAAAACCCTGATGTTAATCGGGTCTTGATTCGCTTGACGCTGCTG,1.6 z-score,2.22 z-score
CCGATTAACATCAACCACCCCCTTGATGTTAATCGGGTCTTGATTCGCTTGACGCTGCTG,3.4 z-score,4.03 z-score
CCGATTAACATCAAGGTTTTCCCTGATGTTAATCGGGTCTTGATTCGCTTGACGCTGCTG,6.21 z-score,4.23 z-score
CCGATTAACATCAGGGACAAAAATGATGTTAATCGGGTCTTGATTCGCTTGACGCTGCTG,3.37 z-score,2.61 z-score
CCGATTAACATCAGGGGGATGTATGATGTTAATCGGGTCTTGATTCGCTTGACGCTGCTG,5.85 z-score,4.84 z-score
CCGATTAACATCACAAATGGGAATGATGTTAATCGGGTCTTGATTCGCTTGACGCTGCTG,1.63 z-score,1.06 z-score
CCGATTAACATCACAACCCCCCCTGATGTTAATCGGGTCTTGATTCGCTTGACGCTGCTG,4.57 z-score,4.53 z-score
CCGATTAACATCAGGACTCTCCCTGATGTTAATCGGGTCTTGATTCGCTTGACGCTGCTG,2.28 z-score,3.64 z-score
CCGATTAACATCACGCAACCCCCTGATGTTAATCGGGTCTTGATTCGCTTGACGCTGCTG,4.87 z-score,5.03 z-score
CCGATTAACATCAAAACAGTCCCTGATGTTAATCGGGTCTTGATTCGCTTGACGCTGCTG,4.68 z-score,4.68 z-score
CCGATTAACATCAAATTCCCAGTTGATGTTAATCGGGTCTTGATTCGCTTGACGCTGCTG,3.92 z-score,2.85 z-score
CCGATTAACATCAGGGAATTAACTGATGTTAATCGGGTCTTGATTCGCTTGACGCTGCTG,3.91 z-score,2.81 z-score

Sequence,binding signal [1],binding signal [2]
CCGATTAACATCAAAACAATCCCTGATGTTAATCGGGTCTTGATTCGCTTGACGCTGCTG,1.53 z-score,2.64 z-score
CCGATTAACATCAGGAATAACCCTGATGTTAATCGGGTCTTGATTCGCTTGACGCTGCTG,1.44 z-score,3.24 z-score
CCGATTAACATCAGGGGGGGACCTGATGTTAATCGGGTCTTGATTCGCTTGACGCTGCTG,3.87 z-score,3.99 z-score
CCGATTAACATCAGAATTCCCACTGATGTTAATCGGGTCTTGATTCGCTTGACGCTGCTG,3.68 z-score,3.3 z-score
CCGATTAACATCACATGTTCCCCTGATGTTAATCGGGTCTTGATTCGCTTGACGCTGCTG,6.15 z-score,3.07 z-score
CCGATTAACATCACAGTACCCCCTGATGTTAATCGGGTCTTGATTCGCTTGACGCTGCTG,3.98 z-score,3.45 z-score
CCGATTAACATCAACCACCCCCCTGATGTTAATCGGGTCTTGATTCGCTTGACGCTGCTG,3.31 z-score,4.14 z-score
CCGATTAACATCAAGTACCCCCCTGATGTTAATCGGGTCTTGATTCGCTTGACGCTGCTG,4.15 z-score,3.94 z-score
CCGATTAACATCAGGAAAACACCTGATGTTAATCGGGTCTTGATTCGCTTGACGCTGCTG,3.23 z-score,4.77 z-score
CCGATTAACATCAGGGGAGCCCCTGATGTTAATCGGGTCTTGATTCGCTTGACGCTGCTG,5.34 z-score,5.03 z-score
CCGATTAACATCAAAATTCCACCTGATGTTAATCGGGTCTTGATTCGCTTGACGCTGCTG,3.38 z-score,3.61 z-score
CCGATTAACATCACTTTACCCCCTGATGTTAATCGGGTCTTGATTCGCTTGACGCTGCTG,4.4 z-score,3.42 z-score
CCGATTAACATCACGGGGGGGACTGATGTTAATCGGGTCTTGATTCGCTTGACGCTGCTG,4.38 z-score,4.37 z-score
CCGATTAACATCAATCACCCCCATGATGTTAATCGGGTCTTGATTCGCTTGACGCTGCTG,2.78 z-score,3.76 z-score
CCGATTAACATCACACACCCCCCTGATGTTAATCGGGTCTTGATTCGCTTGACGCTGCTG,3.65 z-score,3.63 z-score
CCGATTAACATCAAATACTTCCCTGATGTTAATCGGGTCTTGATTCGCTTGACGCTGCTG,3.4 z-score,1.98 z-score
CCGATTAACATCAAAGAAATCCCTGATGTTAATCGGGTCTTGATTCGCTTGACGCTGCTG,4.02 z-score,3.77 z-score
